A short description of test [1]: HEK-293 Cancer Cell Toxicity qHTS against the NCATS CANVASS Library (AID 1347355). Note: nearly all actives have a fitted effect of over 65% in size. Note: potency is the fitted concentration of half-maximal effect. A digest of the protocol: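 First, 1000 cells go into each well and rest for 4 hours. Next, an 11-point dilution range is pinned in. Plates then incubate 72 hours before CellTiter-Glo addition and luminescence reading.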
A general note: In qHTS, concentration-response curves come from the screen itself.

The nature of test [2]: HPAF-II 24hr Apoptosis Induction qHTS against the NCATS CANVASS Library (AID 1347356). The gist of the method: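 Cells seeded at 500 per well, then compounds pin-transferred in an 11-point concentration series. After 24 hours at 37 degrees C, Caspase-Glo 3/7 was added and luminescence measured following 15 min at room temperature.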
The nature of test [3]: HPAF-II 12hr Apoptosis Induction qHTS against the NCATS CANVASS Library (AID 1347358). A digest of the protocol:
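Cells plated at 500 per well are dosed with compound and incubated 12 hours at 37 degrees C. Caspase-Glo 3/7 reagent is added and, after 15 min at room temperature, luminescence proportional to caspase activity is measured.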

Test [4] in a line: HEK293 24hr Apoptosis Induction qHTS against the NCATS CANVASS Library (AID 1347359). The gist of the method:
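Caspase-3/7 activation measured as luminescence from the DEVD-based Caspase-Glo reagent, 15 min at room temperature, following 24-hour compound treatment of HEK293 cells.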

Test [5] in a line: HPAF-II 18hr Apoptosis Induction qHTS against the NCATS CANVASS Library (AID 1347360). The gist of the method:
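Caspase-Glo 3/7 luminescence (DEVD substrate) after 15 min RT; HPAF-II, 500 cells/well, 18 h compound exposure at 37 degrees C, qHTS series; doxorubicin control 0.1nM - 4uM.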

Test [6] can be described thus: HEK293 12hr Apoptosis Induction qHTS against the NCATS CANVASS Library (AID 1347361). The gist of the method:
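500 HEK293 cells/well; cpds pin-transferred, 11-pt conc series; 12 h, 37 degrees C/5% CO2; Caspase-Glo 3/7 added, 15 min RT dark; luminescence.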

For test [7], the system named is NAD(P)H diaphorase (Clostridium kluyveri). The experiment in a line: Diaphorse counterscreen qHTS: Assay Interference Panel against the NCATS CANVASS Library (AID 1347362). The gist of the method:
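Counterscreen for coupling-enzyme interference: resorufin fluorescence from resazurin/NADH turnover, read after 5 min at room temperature. Compounds were tested over an 11-point series after 15 min dark preincubation with diaphorase in PBS-Tween.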
On the technique in general: Counterscreens check selectivity or assay interference.

Test [8] deals with Luciferin 4-monooxygenase (Photinus pyralis) (UniProt P08659). The experiment in a line: Firefly luciferase counterscreen qHTS: Assay Interference Panel against the NCATS CANVASS Library (AID 1347363). Note: series mostly up to about 57 µM. A digest of the protocol:
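Luminescence inhibition readout: compounds (11-point qHTS) sat 15 min at room temperature with substrate mix (0.013 mM luciferin and ATP), then firefly luciferase was added and signal read 5 min later.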

Test [9] can be described thus: qHTS for ATAD5 Agonist screened against the NCATS CANVASS Library (AID 1347367). Note: potency is the fitted concentration of half-maximal effect. A digest of the protocol:
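Luminescence read-out: ATAD5-driven luciferase in stably transfected HEK 293T cells, which rises post-transcriptionally with DNA damage. Cells were exposed 16hr at 37C to test compound; a CellTiter-Fluor fluorescence read (1hr) measured viability first.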

Test [10] is described as follows: J3T Cancer Cell Toxicity qHTS against the NCATS CANVASS Library (AID 1347371). Note: potency is the fitted concentration of half-maximal effect. A digest of the protocol: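 Luminescence from CellTiterGlo, reporting cellular ATP, serves as the viability measure after 72 hr compound treatment of J3T canine glioma cells seeded at 500 cells/well.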
For test [11], the target named is Nuclear receptor subfamily 1 group I member 3 (Homo sapiens) (UniProt Q14994). The experiment in a line: qHTS for Constitutive Androstane Receptor (CAR) Agonist screened against the NCATS CANVASS Library (AID 1347373).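 Note: every well also contained 1.5 µM PK11195 alongside the test compound.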 Note: potency is the fitted concentration of half-maximal effect. The gist of the method:
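Cells were plated and allowed to attach for 4hr, then dosed with compound in an 11-point series alongside 1.5uM PK11195. After 24hr at 37C, viability was measured fluorometrically and CAR-driven CYP2B6 reporter luminescence was recorded.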

The nature of test [12]: qHTS for Hypoxia signaling pathway (HIF-1) agonists against the NCATS CANVASS Library (AID 1347375). The gist of the method: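 Cells plated and rested 5 h, compounds pinned in DMSO across 11 concentrations, incubated 17 h at 37C, loaded with CCF4-AM for 2 h, fluorescence read at 460 and 530 nm, then CellTiter-Glo luminescence measured for viability and normalization.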
Test [13] can be described thus: 10-beta competent E. coli microbial cell viability qHTS against the NCATS CANVASS Library (AID 1347376). Note: series mostly up to about 46 µM. The gist of the method:
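Bacterial suspension diluted to 0.2 OD was dosed with compounds, 11-point series, then held overnight at 37C. BacTiter-Glo reagent was added, and after 20 min at room temperature ATP-dependent luminescence was measured.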

A short description of test [14]: qHTS for H2AX Agonists against the NCATS CANVASS Library (AID 1347378). Note: potency is the fitted concentration of half-maximal effect. The gist of the method: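 TR-FRET readout (ex 320 nm, em 665/620 nm ratio) of phospho-H2AX (S139) in CHO-K1 lysates. Cells treated 3 hr at 37C with compound titration, 0.76% DMSO; lysis 30 min, antibody detection 24 hr at RT.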
Test [15] in a line: Inflammasome Signaling qHTS Counterscreen: IL-1-beta AlphaLISA counterscreen against the NCATS CANVASS Library (AID 1347381).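 Note: cell-free check with purified IL-1β in medium and no THP-1 cells; series mostly up to about 57 µM.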 A digest of the protocol: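 Purified IL-1-beta (4 pg/well) + compound, 11-pt conc. series; acceptor beads 6 ug/mL + biotin-Ab 0.6 nM final, 1 h RT; SA-donor 24 ug/ml final, 30 min dark RT; read ex 680/em 615.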
The nature of test [16]: Cytotoxicity qHTS for assessment of Hepg2 cells membrane integrity screened against the NCATS CANVASS Library (AID 1347387). The gist of the method: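 Cells were seeded at 2000 per well and left overnight to attach. Compounds were pin-transferred to give 0.59 nM - 46 uM in an 11-point series and incubated 5 hr at 37C. CytoTox-ONE reagent was added and, after 10 min at room temperature, fluorescence (ex 560, em 590 nm) was read.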

Test [17] in a line: qHTS for activators of dead-cell proteases activity screened against the NCATS CANVASS Library (AID 1347392).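 Note: luminescence from protease leaking out of membrane-damaged cells cleaving impermeant substrate; rising signal means more cytotoxicity.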 The gist of the method: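 Luminescent dead-cell protease readout (AAF-aminoluciferin, 15 min, room temperature) after 5 h compound treatment of HepG2 cells (2000/well, pre-attached 18 h). Eleven concentrations.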
Test [18] can be described thus: Redox Reaction Profiling qHTS: Assay Interference Panel against the NCATS CANVASS Library (AID 1347401). Note: potency is the fitted concentration of half-maximal effect. The gist of the method: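 Redox-cycling liability assessed as DTT-driven conversion of resazurin (5 uM, with 200 uM DTT, HEPES pH 7.3) to fluorescent resorufin. Fluorescence at 525/598 nm measured initially and after 15 min dark incubation.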
Test [19] is described as follows: qHTS for inhibitors of Rabies Virus screened against the NCATS CANVASS Library (AID 1347402; calls by dose curve; note: series mostly up to about 46 µM).

Structures are written as SMILES. Results filed as inconclusive are left out. The source made the active and inactive calls. Unless noted, calls come from the whole dose curve; as a rule, active = well fitted curve in the direction sought with a large enough effect; inconclusive = small, poorly fitted or top-dose-only effect, or another doubt; inactive = no such curve, though single readings can be large; an effect the other way counts as inactive or inconclusive.

Chain of Nuclear receptor subfamily 1 group I member 3 (Homo sapiens) (Q14994 whole entry, looked up): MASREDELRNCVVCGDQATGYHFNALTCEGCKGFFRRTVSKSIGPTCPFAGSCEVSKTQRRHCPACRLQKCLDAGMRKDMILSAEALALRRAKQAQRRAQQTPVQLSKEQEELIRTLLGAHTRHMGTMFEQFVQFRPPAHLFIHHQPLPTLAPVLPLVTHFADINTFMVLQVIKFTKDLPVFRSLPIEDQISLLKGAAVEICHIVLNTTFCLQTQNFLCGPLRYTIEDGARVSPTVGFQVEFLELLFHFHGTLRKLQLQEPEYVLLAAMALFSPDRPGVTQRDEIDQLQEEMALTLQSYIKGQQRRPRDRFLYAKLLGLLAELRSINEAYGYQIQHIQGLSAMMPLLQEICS
Chain of Luciferin 4-monooxygenase (Photinus pyralis) (P08659 whole entry, looked up): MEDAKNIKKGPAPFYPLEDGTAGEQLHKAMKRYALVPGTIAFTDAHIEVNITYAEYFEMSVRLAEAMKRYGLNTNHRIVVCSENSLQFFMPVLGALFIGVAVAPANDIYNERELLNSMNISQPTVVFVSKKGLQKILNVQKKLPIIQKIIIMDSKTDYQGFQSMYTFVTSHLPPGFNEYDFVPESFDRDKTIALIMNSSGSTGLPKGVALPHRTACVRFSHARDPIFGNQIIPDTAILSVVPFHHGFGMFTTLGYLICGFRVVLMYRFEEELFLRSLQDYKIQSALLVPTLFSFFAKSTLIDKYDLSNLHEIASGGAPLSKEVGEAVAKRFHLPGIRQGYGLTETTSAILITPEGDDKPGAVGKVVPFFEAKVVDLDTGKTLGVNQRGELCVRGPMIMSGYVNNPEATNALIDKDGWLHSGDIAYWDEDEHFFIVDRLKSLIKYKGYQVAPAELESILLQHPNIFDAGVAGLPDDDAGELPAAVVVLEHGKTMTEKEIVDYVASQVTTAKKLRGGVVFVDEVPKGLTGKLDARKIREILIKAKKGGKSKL

`CCC(=O)N[C@@H](C[C@H](C)C(Cl)(Cl)Cl)C(=O)N1C(=O)C=C(OC)[C@@H]1C[C@H](C)C(Cl)Cl`: the Potency result in test [1], in test [7], in test [8], in [9], in test [10] and in test [11] was “inactive” in each case. Moreover, the Potency result in test [14] and in test [18] was “inactive” throughout. For the same compound, the compound was called inactive in [2], in [3], in [4], in test [5], in [6] and in test [12]. Besides, the outcome in [13], in test [15], in test [16] and in [17] was inactive.
As for `CC[C@@H]1CN2CCC3(Nc4cccc(OC)c4C3=O)[C@@H]2C[C@@H]1/C(=C\OC)C(=O)OC` (stereo not given in full), the Potency entry in [1], in test [7], in [8], in test [9], in test [10] and in test [11] was “inactive” throughout. Further, the Potency result in test [14] and in [18] was “inactive” in each case. Also, the result in test [2], in [3], in [4], in [5], in test [6] and in test [12] was inactive. The compound was called inactive in test [13], in [15], in [16], in test [17] and in test [19].
Regarding `CO[C@H]([C@@H](C)[C@H]1O[C@]1(C)C[C@H](C)/C=C/C=C(\C)[C@H]1O[C@@H](CC(=O)O)CC[C@@H]1C)[C@@H](C)O`, the Potency in test [1] was 20.9 nM (active); in test [9] it was 46.7 nM (active); in [10], 20.9 nM (active); in test [11], 105 nM (active). The outcome in test [2], in [3], in test [4], in [5], in test [6] and in test [12] was inactive. Moreover, the call in test [13], in [15], in [16], in [17] and in test [19] was inactive. Also, the Potency result in [7], in test [8], in test [14] and in [18] was “inactive” each time.
As for `O[C@H]1C=C[C@@]23CCN(Cc4cc5c(cc42)OCO5)[C@@H]3C1`, the Potency result in test [1], in test [7], in [8], in test [9], in test [10] and in test [11] was “inactive” each time. The Potency entry in test [14] and in test [18] was “inactive” each time. The outcome in [2], in test [3], in test [4], in [5], in test [6] and in [12] was inactive. Further, the compound was called inactive in [13], in [15], in test [16], in test [17] and in [19].
`CC[C@]12C=CCN3CC[C@]4(C(=C(C(=O)OC)C1)Nc1ccccc14)[C@@H]32`: the result in test [2], in test [3], in test [4], in test [5], in test [6] and in test [12] was inactive. Further, the compound was classed as inactive in test [13], in test [15], in test [16], in [17] and in test [19]. Besides, the Potency entry in test [7], in test [8], in [9], in [10], in test [11] and in [14] was “inactive” each time. Besides, the Potency result in test [18] was “inactive”.
On to `C=C(C)[C@H]1C(=O)c2c3c(cc4c5c(n1c24)[C@@]1(C)[C@@H](CC[C@H]2[C@](C)(/C=C/C=C(\C)C(=O)O)[C@@H](O)CC[C@@]21C)C5)C1=CC(C)(C)OC(C)(C)[C@H]1[C@@H]3O`, for which the compound was called inactive in [4], in test [6], in test [13] and in test [15]. The Potency entry in test [8], in test [9], in test [10] and in test [11] was “inactive” each time. Besides, the figures for the Potency in test [14] and in test [18] were 13700 nM (active) and 19200 nM (active), respectively.
Regarding `C=CC(C)(C)[C@@]12C[C@H]3C(=O)N/C(=C\c4cnc[nH]4)C(=O)N3[C@@H]1Nc1ccccc12`, the Potency entry in [1], in test [7], in test [8], in test [9], in test [10] and in test [11] was “inactive” throughout. Further, the Potency result in [14] and in test [18] was “inactive” each time. For the same compound, the outcome in test [2], in [3], in test [4], in test [5], in [6] and in [12] was inactive. In addition, the compound was called inactive in test [13], in test [15], in [16], in [17] and in test [19].
In the case of `CCCCC1CC[C@H]2CCCC(CCC)N12` (stereo not given in full), the Potency result in test [1], in test [7], in [8], in [9], in test [10] and in [11] was “inactive” in each case. The Potency result in [14] and in [18] was “inactive” throughout. Also, the outcome in test [2], in test [3], in [4], in test [5], in [6] and in test [12] was inactive. Further, the call in test [13], in test [15], in test [16], in [17] and in test [19] was inactive.
`C[N+](C)(C)CCc1c[nH]c2ccccc12`: the Potency result in [1], in test [7], in test [8], in [9], in [10] and in [11] was “inactive” each time. For the same compound, the Potency entry in [14] and in [18] was “inactive” throughout. The compound was classed as inactive in test [2], in [3], in test [4], in [5], in [6] and in test [12]. Moreover, the call in test [13], in [15], in test [16], in test [17] and in test [19] was inactive.

Values taken from PubChem BioAssay (NCATS).
